# Data reported in PubChem BioAssay.
# For some of these results: Measured potencies and affinities stand elsewhere.
# Test: polyglutamine-triggered caspase-3 activation inhibitors, cell-based (AID 1583)
# Details: polyglutamine-induced caspase-3 activation, cell assay; stronger effect = higher value; concentration not given here
row,SMILES,inhibition [%]
1,O=C1CC2OCC=C3CN4CC[C@]56c7ccccc7N1C5[C@H]2[C@H]3CC46 (stereo partly drawn),-12.5
2,COc1ccc2c(c1OC)C(=O)O[C@H]2[C@H]1c2cc3c(cc2CCN1C)OCO3,-1.71
3,COc1ccc2c(c1)[C@]13CCCC[C@H]1[C@H](C2)N(C)CC3,-11.5
4,C/C=C(\C)C(=O)O[C@H]1C[C@@H](OC(C)=O)[C@@]2(C(=O)OC)CO[C@@H]3C2[C@]12CO[C@](O)(C(=O)OC)[C@H]2[C@](C)(C12O[C@@]1(C)[C@H]1C[C@@H]2OC2OC=C[C@@]21O)[C@@H]3O (stereo partly drawn),0.47
5,C[C@@H]1CC[C@H]2[C@@H](C)C(=O)O[C@@H]3OC4(C)CC[C@@H]1[C@]32OO4,18.8
6,C=C1C2CC[C@H]3[C@]4(C)C[C@H](OC5OC(CO)C(OS(=O)(=O)O)C(OS(=O)(=O)O)C5OC(=O)CC(C)C)C[C@@H](C(=O)O)[C@H]4CC[C@]3(C2)[C@H]1O (stereo partly drawn),13.1
7,CCC(C)C(=O)O[C@H]1[C@H](O)C2C(CN3CC(C)CCC3[C@@]2(C)O)C2C[C@]34O[C@]5(O)C(OC(=O)C(C)(O)C(C)O)CC[C@@]3(C)C5C(OC(C)=O)[C@@H](OC(C)=O)C4[C@@]21O (stereo partly drawn),19.1
8,CC(=O)C1=C(O)C2C3c4c[nH]c5cccc(c45)CC3C(C)(C)N2C1=O (stereo not drawn),-21.2

# Test: suppressors of polyQ aggregation in yeast, 75Q-TubU reporter (AID 1593)
# Details: Yeast 75Q polyglutamine aggregation reporter
row,SMILES,score
1,O=C1CC2OCC=C3CN4CC[C@]56c7ccccc7N1C5[C@H]2[C@H]3CC46 (stereo partly drawn),1.28
2,C[C@H]1O[C@@H](O[C@H]2[C@@H](O)C[C@H](O[C@H]3[C@@H](O)C[C@H](O[C@H]4CC[C@]5(C)C6CC[C@]7(C)[C@@H](C8=CC(=O)OC8)CC[C@]7(O)C6CC[C@@H]5C4)O[C@@H]3C)O[C@@H]2C)C[C@H](O)[C@@H]1O (stereo partly drawn),1.05
3,CO[C@H]1[C@H](O)[C@H](O[C@H]2CC[C@]3(C)C4CC[C@]5(C)C(C6=CC(=O)OC6)CC[C@]5(O)C4CC[C@@H]3C2)O[C@@H](C)[C@@H]1O (stereo partly drawn),1.23
4,COc1ccc2c(c1OC)C(=O)O[C@H]2[C@H]1c2cc3c(cc2CCN1C)OCO3,1.46
5,COc1ccc2c(c1)[C@]13CCCC[C@H]1[C@H](C2)N(C)CC3,1.32
6,C/C=C(\C)C(=O)O[C@H]1C[C@@H](OC(C)=O)[C@@]2(C(=O)OC)CO[C@@H]3C2[C@]12CO[C@](O)(C(=O)OC)[C@H]2[C@](C)(C12O[C@@]1(C)[C@H]1C[C@@H]2OC2OC=C[C@@]21O)[C@@H]3O (stereo partly drawn),1.31
7,C[C@@H]1CC[C@H]2[C@@H](C)C(=O)O[C@@H]3OC4(C)CC[C@@H]1[C@]32OO4,0.49
8,C=C1C2CC[C@H]3[C@]4(C)C[C@H](OC5OC(CO)C(OS(=O)(=O)O)C(OS(=O)(=O)O)C5OC(=O)CC(C)C)C[C@@H](C(=O)O)[C@H]4CC[C@]3(C2)[C@H]1O (stereo partly drawn),1.67
9,CCC(C)C(=O)O[C@H]1[C@H](O)C2C(CN3CC(C)CCC3[C@@]2(C)O)C2C[C@]34O[C@]5(O)C(OC(=O)C(C)(O)C(C)O)CC[C@@]3(C)C5C(OC(C)=O)[C@@H](OC(C)=O)C4[C@@]21O (stereo partly drawn),1.45
10,CC(=O)C1=C(O)C2C3c4c[nH]c5cccc(c45)CC3C(C)(C)N2C1=O (stereo not drawn),-0.21

# Test: rescue of polyQ-huntingtin neuronal dysfunction in worms, whole organism, C. elegans mechanosensory neurons, N-terminal huntingtin (AID 1599)
# Details: touch response, stronger effect = higher value
row,SMILES,rescue above control
1,O=C1CC2OCC=C3CN4CC[C@]56c7ccccc7N1C5[C@H]2[C@H]3CC46 (stereo partly drawn),-0.21
2,C[C@H]1O[C@@H](O[C@H]2[C@@H](O)C[C@H](O[C@H]3[C@@H](O)C[C@H](O[C@H]4CC[C@]5(C)C6CC[C@]7(C)[C@@H](C8=CC(=O)OC8)CC[C@]7(O)C6CC[C@@H]5C4)O[C@@H]3C)O[C@@H]2C)C[C@H](O)[C@@H]1O (stereo partly drawn),-1.72
3,CO[C@H]1[C@H](O)[C@H](O[C@H]2CC[C@]3(C)C4CC[C@]5(C)C(C6=CC(=O)OC6)CC[C@]5(O)C4CC[C@@H]3C2)O[C@@H](C)[C@@H]1O (stereo partly drawn),-1.89
4,COc1ccc2c(c1OC)C(=O)O[C@H]2[C@H]1c2cc3c(cc2CCN1C)OCO3,-6.7
5,COc1ccc2c(c1)[C@]13CCCC[C@H]1[C@H](C2)N(C)CC3,-2.69
6,C/C=C(\C)C(=O)O[C@H]1C[C@@H](OC(C)=O)[C@@]2(C(=O)OC)CO[C@@H]3C2[C@]12CO[C@](O)(C(=O)OC)[C@H]2[C@](C)(C12O[C@@]1(C)[C@H]1C[C@@H]2OC2OC=C[C@@]21O)[C@@H]3O (stereo partly drawn),3.11
7,C[C@@H]1CC[C@H]2[C@@H](C)C(=O)O[C@@H]3OC4(C)CC[C@@H]1[C@]32OO4,21.4
8,C=C1C2CC[C@H]3[C@]4(C)C[C@H](OC5OC(CO)C(OS(=O)(=O)O)C(OS(=O)(=O)O)C5OC(=O)CC(C)C)C[C@@H](C(=O)O)[C@H]4CC[C@]3(C2)[C@H]1O (stereo partly drawn),-8.48
9,CCC(C)C(=O)O[C@H]1[C@H](O)C2C(CN3CC(C)CCC3[C@@]2(C)O)C2C[C@]34O[C@]5(O)C(OC(=O)C(C)(O)C(C)O)CC[C@@]3(C)C5C(OC(C)=O)[C@@H](OC(C)=O)C4[C@@]21O (stereo partly drawn),-3.98
10,CC(=O)C1=C(O)C2C3c4c[nH]c5cccc(c45)CC3C(C)(C)N2C1=O (stereo not drawn),9.72
